{
  "source": "PubChem BioAssay (NCI)",
  "note": "The panel holds about 83,000 compounds, 20% with a hit somewhere; the sample as a whole holds those more often.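 Negative percent growth values reflect cell death: -40 means 40% of the cells present at the start died, and -100 means all died.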 Values without a mark were called inactive. Activity calls are given as the source filed them.",
  "data": [
    {"test_system": "PC-3 prostate", "assay": "NCI-60 one-dose screen, 48 h (100 = growth as untreated, 0 = no growth, -100 = all killed)", "details": "10 µM unless noted", "description": "Growth inhibition of the PC-3 human tumor cell line is measured as a screen for anti-cancer activity. Cells are grown in 96 well plates and exposed to the test compound for 48 hours. Compounds are tested at a single concentration, which is 10^-5 M for most compounds. The reported endpoint is percent growth (GI% or GIPRCNT), where numbers from 0 - 100% represent growth inhibition, and numbers from -100% - 0 represent cell death. For example, a value of 40 represents 60% growth inhibition. A value of 0 means no net growth occurred over the course of the experiment. A value of -40 indicates 40% of cells at the beginning of the experiment died by the end of the experiment. A value of -100 means all cells are dead at the end of the experiment.\nNCI-60 Human Tumor Cell Lines Screen was performed using the standard one-dose NCI protocol, which is described in more detail at https://dtp.cancer.gov/discovery_development/nci-60/default.htm.\nCompounds with GIPRCNT values below 10 were considered active. Activity score was based on GIPRCNT using the following formula: […]\nScore is 0 for GIPRCNT values of 100 or above, 50 for GIPRCNT values of 0, and 100 for GIPRCNT values of -100.", "values": [
      {"molecule": "O=C(Nc1nc2ccccc2s1)c1cc(-c2ccc(F)cc2)n2nc(-c3ccccc3)cc2n1", "growth": "56.9%"},
      {"molecule": "Cn1[nH]cc(/C=N/C(N)=O)c1=O", "growth": "108%"},
      {"molecule": "Cn1c(=O)c2c(nc(Br)n2CCC(=O)Nc2ccc(F)cc2)n(C)c1=O", "growth": "95.9%"},
      {"molecule": "Clc1ccc(CCC(Cn2ccnc2)Sc2c(Cl)cccc2Cl)cc1", "note": "(stereo not given)", "growth": "26.5%"},
      {"molecule": "Cc1cc(NCCCNc2ccnc3cc(Cl)ccc23)nc(N2CCN(C)CC2)n1", "growth": "51.5%"},
      {"molecule": "Cc1nn(-c2ccccc2)c(Cl)c1C(CC(=O)c1ccc(Cl)cc1)CC(=O)c1ccc(Cl)cc1", "growth": "73.1%"},
      {"molecule": "COc1ccc(C2CC(c3cccc(Nc4ccnc5cc(Cl)ccc45)c3)=NN2C=O)cc1", "note": "(stereo not given)", "growth": "25.7%"},
      {"molecule": "Cc1cc(C(=O)O)c(C)cc1C(=O)O", "growth": "92.3%"},
      {"molecule": "Fc1ccc(-c2nnc(/C=C/c3cn(-c4ccccc4)nc3-c3ccccc3)o2)cc1", "growth": "95.2%"},
      {"molecule": "Cn1cnc([N+](=O)[O-])c1S(=O)(=O)Oc1ccc(Cl)cc1", "growth": "90.8%"},
      {"molecule": "CCN1C(=O)c2ccc3c4c(ccc(c24)C1=O)C(=O)N(CCCNCc1ccccc1OC)C3=O", "growth": "0.702% (active)"},
      {"molecule": "O=C(Nc1nc(-c2ccccc2)cs1)c1cc(O)c(O)c(O)c1", "growth": "58.8%"},
      {"molecule": "O=C(Cc1ccccn1)C(F)(F)C(F)(F)C(F)(F)F", "growth": "91.3%"},
      {"molecule": "C[n+]1ccc(C#N)c2ccccc21", "growth": "107%"},
      {"molecule": "COC(=O)[C@]1(C(C)C)N[C@H](c2cn(-c3ccccc3)nc2-c2ccccc2)[C@@H]2C(=O)N(c3ccc(Cl)cc3)C(=O)[C@@H]21", "growth": "89.9%"},
      {"molecule": "Clc1ccc(-n2cnc3c(Cl)ncnc32)cc1Cl", "growth": "110%"},
      {"molecule": "NC(=O)c1ncn([C@@H]2O[C@H](CO)[C@@H](O)[C@H]2O)n1", "growth": "86%"},
      {"molecule": "O=[N+]([O-])c1cnc(Sc2ccncn2)c([N+](=O)[O-])c1", "growth": "96.3%"},
      {"molecule": "Cc1ccc(NC(=O)COC(=O)c2ccc(S(=O)(=O)N3CCCCCC3)cc2)cc1", "growth": "93.6%"},
      {"molecule": "CCOc1cc(C(C)(C)C)ccc1C1=N[C@H](c2ccc(Cl)cc2)[C@H](c2ccc(Cl)cc2)N1C(=O)N1CCN(CC#Cc2cccc3c2CN([C@@H]2CCC(=O)NC2=O)C3=O)CC1", "growth": "0.359% (active)"},
      {"molecule": "Cc1cc(C(C)(C)C)cc(C)c1CC1=NCCN1", "growth": "91%"},
      {"molecule": "O=C1NCN(c2ccccc2)C12CCN(CCCC(c1ccc(F)cc1)c1ccc(F)cc1)CC2", "growth": "96.3%"},
      {"molecule": "C[C@]12CC[C@@H]3c4ccc(O)c([N+](=O)[O-])c4CC[C@H]3[C@@H]1CC[C@@H]2NS(=O)(=O)c1ccc(C(F)(F)F)cc1", "growth": "24.2%"},
      {"molecule": "Clc1ncn[nH]1", "growth": "101%"},
      {"molecule": "O=C1c2ccccc2-c2c1nc1ccccc1[n+]2[O-]", "growth": "99.4%"},
      {"molecule": "c1ccc(Nc2nnc(-c3cc(-c4cccnc4)n(-c4ccccc4)n3)s2)cc1", "growth": "82.4%"},
      {"molecule": "COc1cc2c(C#N)n3c(c2cc1OC)C(=O)C(c1ccccc1)Oc1ccccc1-3", "note": "(stereo not given)", "growth": "33.4%"},
      {"molecule": "ClC1C2CC(c3ccccc32)C1Cl", "note": "(stereo not given)", "growth": "104%"},
      {"molecule": "CCOc1nc(-c2ccccc2)cc2c(O)c(-c3nnco3)[nH]c(=O)c12", "growth": "43.4%"},
      {"molecule": "CCN(CC)c1ccc(N=Nc2cc(Cl)ccc2Cl)c(NC(=O)CCC(=O)O)c1", "growth": "90.1%"},
      {"molecule": "CCN1C2=C(SC(=S)C1=C1SC(C(=O)OC)=C(C(=O)OC)S1)SC(=Nc1ccc(OC)cc1)C2=O", "growth": "2.92% (active)"},
      {"molecule": "COc1ccc(-c2c3c(nn2-c2ccc(N)cc2)CCc2cnoc2-3)cc1OC", "growth": "64.3%"},
      {"molecule": "CCOc1ccccc1C(=O)OCC(=O)Nc1cccc(S(=O)(=O)N(C)C)c1", "growth": "107%"},
      {"molecule": "Clc1ccc(-c2nc(-c3cccs3)no2)c(Cl)c1", "growth": "83.2%"},
      {"molecule": "CCCCCCCCCCC[C@@H](C[C@H]1OC(=O)[C@H]1CCCCCC)OC(=O)[C@@H](CC(C)C)NC=O", "growth": "50.4%"},
      {"molecule": "Nc1ccc(C2=Nc3cccc4cccc(c34)S2)cc1", "growth": "71.6%"},
      {"molecule": "Cc1cc(CC(=O)O)n(C)c1C(=O)c1ccc(Cl)cc1", "growth": "99.5%"},
      {"molecule": "NC(=O)NN=C(C1CC1)C1CC1", "growth": "112%"},
      {"molecule": "Nc1ccc2c(c1)/C(=N/O)c1cc([N+](=O)[O-])ccc1-2", "growth": "45.3%"},
      {"molecule": "CC(=O)NCCSC(=O)C(=O)SCCNC(C)=O", "growth": "109%"}
    ]}
  ]
}
